From PubChem
Compounds with a hit are over-represented: about 2.5% of the library has one in this group of screens.
M18AAP inhibitor: PfM18AAP enzyme inhibition; recombinant PfM18AAP, H-Glu-NHMec fluorogenic cleavage; AID 1822; inhibition, % at 7.35 µM; 290,000 compounds, 1.2% hits;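 active = inhibition above the campaign mean inhibition over all tested compounds plus 3 SD, cut at about 28% in these data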
p97 ATPase inh: human p97 ATPase inhibition. recombinant p97 ATPase, Kinase-Glo ATP luminescence, 3 h. AID 1481. inhibition, % at 8 µM. 220,000 compounds, 0.42% hits. P55072; in the data active = inhibition above about 15%
PHOSPHO1 inh: blocks human PHOSPHO1 phosphatase activity. Q8TCT1. recombinant PHOSPHO1, absorbance phosphatase assay. inhibition, % at 13.3 µM. 290,000 compounds, 1.1% hits. AID 1565; in the data active = inhibition above about 60%
G6PDH counter: L. mesenteroides G6PDH inhibition counter-screen; inhibition, % at 5 µM; 200,000 compounds, 0.12% hits; AID 1020; Purified L. mesenteroides G6PDH, diaphorase/resazurin coupled fluorescence, 45 min; in the data active = inhibition above about 50%
UBC9 SUMO inh: SUMOylation inhibition; HTRF SUMOylation assay, SAE1/SAE2 + UBC9, in vitro; inhibition, % at 35 µM; 290,000 compounds, 0.36% hits; AID 2006; in the data active = inhibition above about 50%, passing the limit was not always enough; inconclusive = no clear call, values can overlap the other calls
HDAC3 inhib: inhibitors of human histone deacetylase 3; O15379; recombinant HDAC3, fluorogenic peptide/trypsin coupled, fluorescence; AID 2718; inhibition, % at 8.3 µM; 320,000 compounds, 0.15% hits; in the data active = inhibition above about 26%, passing the limit was not always enough; inconclusive = no clear call, values can overlap the other calls
Target sequence (O15379 whole entry, looked up): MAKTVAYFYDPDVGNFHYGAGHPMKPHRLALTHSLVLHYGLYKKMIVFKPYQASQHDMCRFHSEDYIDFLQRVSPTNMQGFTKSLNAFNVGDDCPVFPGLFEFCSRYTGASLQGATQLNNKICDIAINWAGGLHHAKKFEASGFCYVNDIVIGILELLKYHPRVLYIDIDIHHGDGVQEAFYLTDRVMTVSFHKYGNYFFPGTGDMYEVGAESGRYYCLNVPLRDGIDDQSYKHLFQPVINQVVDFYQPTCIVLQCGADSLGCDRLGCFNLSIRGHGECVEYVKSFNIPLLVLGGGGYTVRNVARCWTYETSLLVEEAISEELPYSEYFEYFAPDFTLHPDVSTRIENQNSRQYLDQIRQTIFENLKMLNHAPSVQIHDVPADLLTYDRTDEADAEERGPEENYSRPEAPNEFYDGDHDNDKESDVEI
p97 confirm: confirmation of human p97 ATPase inhibitors | shares compounds with p97 ATPase inh | 760 compounds, 44% hits | inhibition, % at 8 µM | recombinant p97 ATPase, Kinase-Glo ATP luminescence;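 active = percent inhibition of p97 ATPase above a set limit, the primary screen's mean plus 3 SD, cut at about 15% in these data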
Numbers stand for hits; . = inactive; ? = inconclusive; / = not tested or not shown.

SMILES | M18AAP inhibitor | p97 ATPase inh | PHOSPHO1 inh | G6PDH counter | UBC9 SUMO inh | HDAC3 inhib | p97 confirm
CC(Sc1ccsc1[N+](=O)[O-])C(=O)NCCc1ccc(Cl)cc1 (centres undefined) | . | . | . | . | . | . | /
Cn1c(-c2ccccc2)c(C(=O)CCl)c2ccccc21 | . | 34 | . | . | . | / | 34
O=C(NC1CCCCC1)C(c1ccccc1)N(C(=O)c1csnn1)C1CCCC1 (centres undefined) | . | / | . | / | . | . | /
Cc1c(/C=N/Nc2nc3ccccc3[nH]2)c2ccccc2n1C | . | 24 | . | / | . | . | 17
S=c1[nH]nc(-c2ccccc2Cl)n1/N=C/C=C/c1ccco1 | . | . | . | / | . | . | /
CS(=O)(=O)c1sc(C#N)c2c1C(=O)CC(c1ccccc1)C2 (centres undefined) | . | 25 | . | / | . | . | 22
CCn1ncc(Br)c1C(=O)Nc1c(C)nn(Cc2c(F)c(F)c(F)c(F)c2F)c1C | . | / | . | / | . | . | /
COc1ccccc1CNC(=O)C(C)Sc1ccsc1[N+](=O)[O-] (centres undefined) | . | 20 | . | . | . | . | .
O=C(CC1CCCC1)Nc1cc(S(=O)(=O)N2CCOCC2)ccc1O | / | / | / | / | / | . | /
COc1cccc(N(CC(=O)N2CCCCCC2)S(C)(=O)=O)c1 | . | / | . | / | . | . | /
O=c1oc2cc(O)c(Cl)cc2c2ccccc12 | . | . | . | . | . | . | /
Cc1ccccc1-c1nc(C#N)c(N2CCCCC2)o1 | . | / | . | / | . | . | /
Cc1[nH]c2ccccc2c1C(=O)COC(=O)c1ccc([N+](=O)[O-])s1 | . | 39 | . | . | . | . | 31
Cc1ccc(-c2nc(Nc3ccc(N4CCOCC4)cc3)c3ccccc3n2)cc1 | . | 15 | . | / | . | . | .
C/C(=N\NC(=O)c1ccc(NS(=O)(=O)c2cccs2)cc1)c1ccc(O)cc1O | . | 20 | . | / | . | . | 20
O=C(CSc1nc2ccccc2s1)Nc1cc(S(=O)(=O)N2CCOCC2)ccc1O | . | 17 | . | . | . | . | .
Clc1c(Cl)c(Cl)c2n[nH]nc2c1Cl | . | 19 | . | / | . | . | 15
S=C1Cc2ccccc2N1 | . | 32 | . | / | 60 | / | 67
Cc1ccc2[nH]cc(C(=O)CCl)c2c1 | . | 33 | . | . | . | . | 46
Nc1c(C(=O)O)sc2nc(-c3ccccc3)cc(-c3ccccc3)c12 | . | 23 | . | / | . | . | .
CCN(CC)c1ccc(N=Nc2nn(C)c(C)c2[N+](=O)[O-])cc1 | . | . | . | . | . | . | /
O=S(=O)(CCSc1nc2ccccc2s1)c1nc2ccccc2s1 | . | 23 | 76 | . | . | . | 17
CCCN(CC(=O)Nc1ccccc1C)C(=O)c1ccc(S(=O)(=O)N2CCCCCC2)cc1 | . | / | . | / | . | . | /
CCOc1cc(/C=C2/C(=O)N(c3ccccc3)N=C2C)ccc1OC(=O)c1ccco1 | . | 27 | . | . | . | . | .
Cc1cc(OC(=O)c2ccc(S(=O)(=O)N(C)C)cc2)c([N+](=O)[O-])c(=O)[nH]1 | . | 16 | . | . | . | . | .
SMILES | M18AAP inhibitor | p97 ATPase inh | PHOSPHO1 inh | G6PDH counter | UBC9 SUMO inh | HDAC3 inhib | p97 confirm
O=C(CCl)Nc1cn(-c2ccccc2)nc1-c1ccc(F)cc1 | . | 17 | . | . | . | . | 26
CCn1c(-c2ccccc2)c(C(=O)CCl)c2ccccc21 | . | 32 | . | . | . | . | 36
O=c1c(O)cccc2cc(O)c(O)c(O)c12 | 48 | 38 | . | / | ? | . | 45
CC(C)NC(=O)C(C)Oc1ccc(S(=O)(=O)NCc2ccc3c(c2)OCO3)cc1 (centres undefined) | . | / | . | / | . | . | /
COc1ccc(/C=N/NC(=O)c2ccc(N)cc2)cc1Cn1cc([N+](=O)[O-])cn1 | . | 20 | . | . | . | . | .
CCCn1c(C(C)Nc2nc(-c3ccc(Cl)c([N+](=O)[O-])c3)cs2)nc2cc(Cl)c(N3CCCCC3)cc21 (centres undefined) | . | / | . | / | . | . | /
Cc1cccc(NC(=S)N(C)C)c1C | . | . | . | / | . | . | /
O=C(O)CCCN1C(=O)/C(=C\c2ccc(-c3nc4ccccc4s3)o2)SC1=S | . | 15 | 93 | / | . | . | .
COc1ccc(NC(=O)N2CCN(c3nc(-c4cccc(OC)c4)cs3)CC2)cc1 | . | . | . | . | . | . | /
